# Measured values from PubChem BioAssay (NCI).
# “And” between values parts separate entries of the source, which are not always exact repeats. Equal entries are not always repeated. About 83,000 compounds went through this panel and 20% of them were active in at least one assay; those are over-represented in the sample as a whole.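 In brief: 96-well plates, 48 h treatment, single concentration, percent growth endpoint.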 A number with no mark means an inactive call. The source made the active and inactive calls. The calls were made as follows: active = growth percent below 10; inactive = the rest. Starred links: 1 amine or outer side, 2 acyl side, 3 side chain; linkers in the order of their positions; H or OH if unused. Positions of bridges follow the written chain, without caps; N, C: chain ends. Non-standard residues stand in square brackets, D forms with d. Residues, ends and D or L forms follow the SMILES beside them. Chains are numbered I, II in the order given. Actinocin(9to1) = Cc1c2oc3c(C)ccc(C(=O)[*:1])c3nc-2c(C(=O)[*:2])c(N)c1=O; aThr = C[C@H](O)[C@H](N)C(=O)O; NMeV = CN[C@H](C(=O)O)C(C)C; Sar = CNCC(=O)O
# Legend:
# Assay in all cases: NCI-60 one-dose screen, 48 h (100 = growth as untreated, 0 = no growth, -100 = all killed)
# SN12C renal = tested on: SN12C renal
# UO-31 renal = tested on: UO-31 renal
# TK-10 renal = tested on: TK-10 renal
# ACHN renal = tested on: ACHN renal
# CAKI-1 renal = tested on: CAKI-1 renal
# CCRF-CEM leukemia = tested on: CCRF-CEM leukemia
# MOLT-4 leukemia = tested on: MOLT-4 leukemia
# SR leukemia = tested on: SR leukemia
# RPMI-8226 leukemia = tested on: RPMI-8226 leukemia
# A498 renal = tested on: A498 renal
smiles,measurement,setting,value
CN1CCN(c2ccc3nc(-c4ccc5nc(-c6ccc(O)cc6)[nH]c5c4)[nH]c3c2)CC1,growth,SN12C renal; 10 µM,88.9%
same,growth,UO-31 renal; 10 µM,103%
same,growth,TK-10 renal; 10 µM,111%
same,growth,ACHN renal; 10 µM,94.4%
same,growth,CAKI-1 renal; 10 µM,92.6%
same,growth,CCRF-CEM leukemia; 10 µM,74%
same,growth,MOLT-4 leukemia; 10 µM,76.4%
same,growth,SR leukemia; 10 µM,67%
same,growth,RPMI-8226 leukemia; 10 µM,107%
CCCCCCCCCCCCCCCCCN,growth,SN12C renal; 10 µM,96.8%
same,growth,UO-31 renal; 10 µM,87.6%
same,growth,TK-10 renal; 10 µM,102%
same,growth,ACHN renal; 10 µM,97%
same,growth,CAKI-1 renal; 10 µM,91.1%
same,growth,A498 renal; 10 µM,104%
same,growth,CCRF-CEM leukemia; 10 µM,102%
same,growth,MOLT-4 leukemia; 10 µM,104%
same,growth,SR leukemia; 10 µM,57.8%
same,growth,RPMI-8226 leukemia; 10 µM,107%
N#C/C(=C1C=C/C(=N\O)C(Cl)=C\1)c1ccccc1,growth,SN12C renal; 10 µM,34.8%
same,growth,UO-31 renal; 10 µM,34%
same,growth,TK-10 renal; 10 µM,53.1%
same,growth,ACHN renal; 10 µM,25.7%
same,growth,CAKI-1 renal; 10 µM,5.29% (active)
same,growth,A498 renal; 10 µM,86.5%
same,growth,MOLT-4 leukemia; 10 µM,33.6%
same,growth,RPMI-8226 leukemia; 10 µM,27.3%
COc1ccc2c(C)cc(N/N=C/c3sccc3C)nc2c1,growth,TK-10 renal; 100 µM,-82.7% (active) and -100% (active)
COc1cc(C(C)(C)C)cc(OC)c1C(O)(c1c(OC)cc(C(C)(C)C)cc1OC)c1c(OC)cc(C(C)(C)C)cc1OC,growth,SN12C renal; 10 µM,-80.2% (active)
same,growth,UO-31 renal; 10 µM,-75.7% (active)
same,growth,TK-10 renal; 10 µM,-90.8% (active)
same,growth,ACHN renal; 10 µM,-93% (active)
same,growth,CAKI-1 renal; 10 µM,-69.1% (active)
same,growth,A498 renal; 10 µM,-79.4% (active)
same,growth,CCRF-CEM leukemia; 10 µM,-68% (active)
same,growth,MOLT-4 leukemia; 10 µM,-81% (active)
same,growth,SR leukemia; 10 µM,-77.5% (active)
same,growth,RPMI-8226 leukemia; 10 µM,-27.1% (active)
CN(C)CCC(=O)c1c[nH]c2ccccc12,growth,SN12C renal; 10 µM,104%
same,growth,UO-31 renal; 10 µM,77.3%
same,growth,TK-10 renal; 10 µM,103%
same,growth,ACHN renal; 10 µM,105%
same,growth,CAKI-1 renal; 10 µM,94.4%
same,growth,A498 renal; 10 µM,126%
same,growth,CCRF-CEM leukemia; 10 µM,96.2%
same,growth,MOLT-4 leukemia; 10 µM,93.6%
same,growth,SR leukemia; 10 µM,91.5%
same,growth,RPMI-8226 leukemia; 10 µM,98.1%
BrC/C=C/C[P+](c1ccccc1)(c1ccccc1)c1ccccc1,growth,SN12C renal; 10 µM,64.4%
same,growth,UO-31 renal; 10 µM,66.2%
same,growth,TK-10 renal; 10 µM,48.7%
same,growth,ACHN renal; 10 µM,43.4%
same,growth,CAKI-1 renal; 10 µM,103%
same,growth,A498 renal; 10 µM,72.9%
same,growth,CCRF-CEM leukemia; 10 µM,37.9%
same,growth,MOLT-4 leukemia; 10 µM,79.7%
same,growth,RPMI-8226 leukemia; 10 µM,4.56% (active)
Cc1ccc2nc(N/N=C/c3ccc(C)s3)cc(C)c2c1,growth,TK-10 renal; 100 µM,-96.6% (active) and -100% (active)
S=c1[nH]nc(Cc2ccccc2)c(=S)[nH]1,growth,SN12C renal; 10 µM,113%
same,growth,UO-31 renal; 10 µM,76.3%
same,growth,TK-10 renal; 10 µM,99.7%
same,growth,ACHN renal; 10 µM,107%
same,growth,CAKI-1 renal; 10 µM,97.6%
same,growth,A498 renal; 10 µM,68.9%
same,growth,CCRF-CEM leukemia; 10 µM,104%
same,growth,MOLT-4 leukemia; 10 µM,106%
same,growth,SR leukemia; 10 µM,94.7%
same,growth,RPMI-8226 leukemia; 10 µM,97.2%
CSc1ccc2c(c1)C(N1CCN(C)CC1)Cc1ccccc1S2 (centres undefined),growth,SN12C renal; 10 µM,35.6%
same,growth,UO-31 renal; 10 µM,15.5%
same,growth,TK-10 renal; 10 µM,43.1%
same,growth,ACHN renal; 10 µM,12%
same,growth,CAKI-1 renal; 10 µM,19.5%
same,growth,A498 renal; 10 µM,16.4%
same,growth,CCRF-CEM leukemia; 10 µM,31.7%
same,growth,MOLT-4 leukemia; 10 µM,-23.3% (active)
same,growth,SR leukemia; 10 µM,-32.8% (active)
same,growth,RPMI-8226 leukemia; 10 µM,24.3%
Nc1ccc2cc(Br)c3ccccc3c2c1,growth,SN12C renal; 10 µM,63.8%
same,growth,UO-31 renal; 10 µM,42.9%
same,growth,TK-10 renal; 10 µM,85.8%
same,growth,ACHN renal; 10 µM,66%
same,growth,CAKI-1 renal; 10 µM,20.1%
same,growth,A498 renal; 10 µM,77.5%
same,growth,CCRF-CEM leukemia; 10 µM,37.8%
same,growth,MOLT-4 leukemia; 10 µM,28.2%
same,growth,SR leukemia; 10 µM,57.5%
same,growth,RPMI-8226 leukemia; 10 µM,40%
Cc1cc(NCCCN(C)C)c2ccc3c(ccc4c(NCCCN(C)C)cc(C)nc43)c2n1,growth,SN12C renal; 10 µM,-49.6% (active)
same,growth,UO-31 renal; 10 µM,-54.7% (active)
same,growth,TK-10 renal; 10 µM,-42.2% (active)
same,growth,ACHN renal; 10 µM,-75.2% (active)
same,growth,CAKI-1 renal; 10 µM,-41.7% (active)
same,growth,A498 renal; 10 µM,-87.6% (active)
same,growth,CCRF-CEM leukemia; 10 µM,-28.7% (active)
same,growth,MOLT-4 leukemia; 10 µM,-24.3% (active)
same,growth,RPMI-8226 leukemia; 10 µM,-11.3% (active)
Cc1cnc(/C=N\NC(N)=S)c2cccc(N)c12,growth,SN12C renal; 10 µM,-12.9% (active)
same,growth,UO-31 renal; 10 µM,1.67% (active)
same,growth,TK-10 renal; 10 µM,19.6%
same,growth,ACHN renal; 10 µM,10.2%
same,growth,CAKI-1 renal; 10 µM,2.66% (active)
same,growth,A498 renal; 10 µM,12.4%
same,growth,CCRF-CEM leukemia; 10 µM,-28.1% (active)
same,growth,MOLT-4 leukemia; 10 µM,-13.8% (active)
same,growth,SR leukemia; 10 µM,-16.3% (active)
same,growth,RPMI-8226 leukemia; 10 µM,-9.76% (active)
O=c1[nH]cc(F)c(=O)[nH]1,growth,SN12C renal; 10 µM,57% and 73%
same,growth,SN12C renal; 25 µM,54%
same,growth,SN12C renal; 50 µM,46.3%
same,growth,UO-31 renal; 10 µM,29.3% and 41.7%
same,growth,UO-31 renal; 25 µM,41.3%
same,growth,UO-31 renal; 50 µM,38.2%
same,growth,TK-10 renal; 10 µM,71.2%
same,growth,TK-10 renal; 25 µM,66.9%
same,growth,ACHN renal; 10 µM,39.8% and 60.1%
same,growth,ACHN renal; 25 µM,39.3%
same,growth,ACHN renal; 50 µM,36.9%
same,growth,CAKI-1 renal; 10 µM,28.5% and 63.3%
same,growth,CAKI-1 renal; 25 µM,39.4%
same,growth,CAKI-1 renal; 50 µM,43.2%
same,growth,A498 renal; 10 µM,40.1%
same,growth,A498 renal; 25 µM,-16.3% (active)
same,growth,A498 renal; 50 µM,52.6%
same,growth,CCRF-CEM leukemia; 10 µM,56.3% and 65.9%
same,growth,CCRF-CEM leukemia; 25 µM,57.1%
same,growth,CCRF-CEM leukemia; 50 µM,50%
same,growth,MOLT-4 leukemia; 10 µM,57.5% and 74.9%
same,growth,MOLT-4 leukemia; 25 µM,43.1%
same,growth,MOLT-4 leukemia; 50 µM,37.6%
same,growth,SR leukemia; 10 µM,27.6% and 37.4%
same,growth,SR leukemia; 25 µM,24.8%
same,growth,SR leukemia; 50 µM,31.6%
same,growth,RPMI-8226 leukemia; 10 µM,39.4% and 59.5%
same,growth,RPMI-8226 leukemia; 25 µM,41.4%
"Cc1c2oc3c(C)ccc(C(=O)N[C@@H]4C(=O)N[C@H](C(C)C)C(=O)N5CCC[C@H]5C(=O)N(C)CC(=O)N(C)[C@@H](C(C)C)C(=O)O[C@H]4C)c3nc-2c(C(=O)N[C@@H]2C(=O)N[C@H](C(C)C)C(=O)N3CCC[C@H]3C(=O)N(C)CC(=O)N(C)[C@@H](C(C)C)C(=O)O[C@H]2C)c(N)c1=O (I: [aThr][dV]P[Sar][NMeV] / II: [aThr][dV]P[Sar][NMeV]; ester I:1-I:C, II:1-II:C; linker I:N-II:N via Actinocin(9to1))",growth,SN12C renal; 0.0025 µM,46.6%
same,growth,SN12C renal; 10 µM,14.9%
same,growth,UO-31 renal; 0.0025 µM,99.4%
same,growth,UO-31 renal; 10 µM,-12.6% (active)
same,growth,TK-10 renal; 0.0025 µM,87.7%
same,growth,TK-10 renal; 10 µM,9.15% (active)
same,growth,ACHN renal; 0.0025 µM,62%
same,growth,ACHN renal; 10 µM,3.24% (active)
same,growth,CAKI-1 renal; 0.0025 µM,92.2%
same,growth,CAKI-1 renal; 10 µM,-13.7% (active)
same,growth,A498 renal; 0.0025 µM,32.4%
same,growth,CCRF-CEM leukemia; 0.0025 µM,42.3%
same,growth,CCRF-CEM leukemia; 10 µM,0.799% (active)
same,growth,MOLT-4 leukemia; 0.0025 µM,23%
same,growth,MOLT-4 leukemia; 10 µM,-7.29% (active)
same,growth,SR leukemia; 0.0025 µM,14.8%
same,growth,SR leukemia; 10 µM,3.04% (active)
same,growth,RPMI-8226 leukemia; 0.0025 µM,3.42% (active)
same,growth,RPMI-8226 leukemia; 10 µM,-21.3% (active)
O=C(/C(=C/c1ccccc1)CBr)c1ccccc1,growth,SN12C renal; 10 µM,71.4%
same,growth,UO-31 renal; 10 µM,69.9%
same,growth,TK-10 renal; 10 µM,116%
same,growth,ACHN renal; 10 µM,70%
same,growth,CAKI-1 renal; 10 µM,60.1%
same,growth,A498 renal; 10 µM,128%
same,growth,CCRF-CEM leukemia; 10 µM,-4.28% (active)
same,growth,MOLT-4 leukemia; 10 µM,-3.18% (active)
same,growth,SR leukemia; 10 µM,-0.723% (active)
same,growth,RPMI-8226 leukemia; 10 µM,16.9%
